Experimental findings from PubChem BioAssay (NCI) are described below.

SMILES strings stand for the structures. About 79,000 compounds went through this panel and 15% of them were active in at least one assay; those are over-represented in the sample as a whole. Unmarked numbers belong to inactive results. The source made the active and inactive calls. Cut-off read from the data, not from the text of the source: active = growth inhibition above about 70%; inactive = the rest.

Assay [1] can be described thus: NCI Yeast Anticancer Drug Screen. Data for the rad50 strain (AID 155).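 Note: 0% = growth of vehicle-only cultures of the same strain.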 As to conditions: S. cerevisiae rad50 strain growth inhibition, hits give high values. The essentials: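 Genetically altered yeast (DNA repair pathway); compound treatment; growth inhibition vs vehicle ctrl.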
Assay [2] in a line: NCI Yeast Anticancer Drug Screen. Data for the mec2-1 strain (AID 157). As to conditions: S. cerevisiae mec2-1 strain, hits give high values. The essentials:
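Test agents were screened against the mec2-1 yeast strain, with defined DNA repair or cell cycle alteration. Growth was scored as inhibition against vehicle-only controls.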

Assay [3] can be described thus: NCI Yeast Anticancer Drug Screen. Data for the sgs1 mgt1 strain (AID 161).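 Note: 0% = growth of cultures given vehicle only.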 The following applies: S. cerevisiae sgs1 mgt1 strain, hits give high values. The essentials:
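Genetically altered yeast, compound exposure, growth inhibition relative to vehicle.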

Assay [4] can be described thus: NCI Yeast Anticancer Drug Screen. Data for the cln2 rad14 strain (AID 165).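 Note: 0% = growth equal to vehicle treated cultures.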 As to conditions: S. cerevisiae cln2 rad14 strain, hits give high values. The essentials:
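Growth of compound-exposed yeast (cln2 rad14 genotype) measured and expressed as inhibition relative to vehicle.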

Assay [5] can be described thus: NCI Yeast Anticancer Drug Screen. Data for the bub3 strain (AID 167). As to conditions: S. cerevisiae bub3 mutant strain, hits give high values. The essentials:
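Yeast carrying a defined mutation is treated with each compound, and growth is compared with that of vehicle-exposed cells to give inhibition.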

A short description of assay [6]: NCI Yeast Anticancer Drug Screen. Data for the mlh1 rad18 strain (AID 175). The following applies: S. cerevisiae mlh1 rad18 strain growth inhibition, hits give high values. The essentials:
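In this whole-cell yeast screen, a strain with altered DNA damage repair is challenged with compound, and its growth is measured against matched vehicle-treated controls.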

Where [7] appears, read: at 5.0 µM (retest, dose inferred, filed as 0.5).
The mark [8] stands for this setting: at 50.0 µM (retest, dose inferred, filed as 5.0).

As to `CCCOc1ccc(/C=N/NC(N)=S)cc1`, the growth inhibition in assay [1] (setting [7]) was 16%; in assay [1] (setting [8]), 73% (active); in assay [1] (at 50.0 µM), 42.1%; in assay [2] (setting [7]), 0%; in assay [2] (setting [8]), 50%; in assay [2] (at 50.0 µM), 59.5%. Moreover, the growth inhibition in assay [3] (setting [7]) is 16%; in assay [3] (setting [8]), 74% (active); in assay [3] (at 50.0 µM) it was 69.7%; in assay [4] (setting [7]), 7%; in assay [4] (setting [8]), 65%; in assay [4] (at 50.0 µM), 76.5% (active). The growth inhibition in assay [5] (setting [7]) was -72%; in assay [5] (setting [8]), 70% (active); in assay [5] (at 50.0 µM), 63.7%; in assay [6] (setting [7]), 12%; in assay [6] (setting [8]), 75% (active); in assay [6] (at 50.0 µM) it was 67.3%.

In the case of `COc1ccc(/C=C(/C#N)c2ccccc2)cc1`, the growth inhibition in assay [1] (setting [7]) is 8%; in assay [1] (setting [8]) it was -2%; in assay [1] (at 50.0 µM) it was 67.1%; in assay [2] (setting [7]) it was 9%; in assay [2] (setting [8]) it was 27%; in assay [2] (at 50.0 µM), 19.6%. For the same molecule, the growth inhibition is 9% in assay [3] (setting [7]); 2% in assay [3] (setting [8]); 81.5% (active) in assay [3] (at 50.0 µM); 1% in assay [4] (setting [7]); 4% in assay [4] (setting [8]); 16.4% in assay [4] (at 50.0 µM). Further, the growth inhibition in assay [5] (setting [7]) is 10%; in assay [5] (setting [8]), 55%; in assay [5] (at 50.0 µM), 73.5% (active); in assay [6] (setting [7]) it was 5%; in assay [6] (setting [8]), 19%; in assay [6] (at 50.0 µM) it was 69%.

Turning to `CCCCCN(CCCCC)C(=S)Nc1ccccc1`, the growth inhibition in assay [1] (setting [7]) is -36%; in assay [1] (setting [8]), 67%; in assay [1] (at 50.0 µM) it was 84.9% (active); in assay [2] (setting [7]), -5%; in assay [2] (setting [8]), 85% (active); in assay [2] (at 50.0 µM), 80.5% (active). Besides, the growth inhibition in assay [3] (setting [7]) is -19%; in assay [3] (setting [8]), 83% (active); in assay [3] (at 50.0 µM) it was 77% (active); in assay [4] (setting [7]), -22%; in assay [4] (setting [8]), 74% (active); in assay [4] (at 50.0 µM), 80.9% (active). For the same molecule, the growth inhibition was 1% in assay [5] (setting [7]); 94% (active) in assay [5] (setting [8]); 87.8% (active) in assay [5] (at 50.0 µM); -4% in assay [6] (setting [7]); 90% (active) in assay [6] (setting [8]); 89.4% (active) in assay [6] (at 50.0 µM).

Turning to `N#Cc1c(N)nc2c(N=Nc3ccccc3)c(N)nn2c1Nc1ccccc1`, the growth inhibition in assay [1] (setting [7]) was -2%; in assay [1] (setting [8]) it was 38%; in assay [1] (at 50.0 µM) it was 51.5%; in assay [2] (setting [7]) it was -2%; in assay [2] (setting [8]), 39%; in assay [2] (at 50.0 µM), 16.4%. In addition, the growth inhibition is 19% in assay [3] (setting [7]); 85% (active) in assay [3] (setting [8]); 79.2% (active) in assay [3] (at 50.0 µM); 1% in assay [4] (setting [7]); 5% in assay [4] (setting [8]); 16.4% in assay [4] (at 50.0 µM). Moreover, the growth inhibition was -5% in assay [5] (setting [7]); 31% in assay [5] (setting [8]); -30.6% in assay [5] (at 50.0 µM); -4% in assay [6] (setting [7]); 55% in assay [6] (setting [8]); 76.1% (active) in assay [6] (at 50.0 µM).

As to `Cc1ccccc1C[n+]1ccccc1Br`, the growth inhibition was 11% in assay [1] (setting [7]); 87% (active) in assay [1] (setting [8]); 94.3% (active) in assay [1] (at 50.0 µM); 9% in assay [2] (setting [7]); 79% (active) in assay [2] (setting [8]); 60.6% in assay [2] (at 50.0 µM). Moreover, the growth inhibition in assay [3] (setting [7]) was 12%; in assay [3] (setting [8]), 78% (active); in assay [3] (at 50.0 µM), 64.6%; in assay [4] (setting [7]), -4%; in assay [4] (setting [8]) it was 74% (active); in assay [4] (at 50.0 µM), 32%. Besides, the growth inhibition was -12% in assay [5] (setting [7]); 77% (active) in assay [5] (setting [8]); 59.6% in assay [5] (at 50.0 µM); 15% in assay [6] (setting [7]); 90% (active) in assay [6] (setting [8]); 54.4% in assay [6] (at 50.0 µM).

Take `CCCCN(CCCC)CCC(=O)c1ccc2c(ccc3ccccc32)c1`: the growth inhibition in assay [1] (setting [7]) is 19%; in assay [1] (setting [8]), 99% (active); in assay [1] (at 50.0 µM), 96.3% (active); in assay [2] (setting [7]), 7%; in assay [2] (setting [8]), 99% (active); in assay [2] (at 50.0 µM) it was 95.5% (active). In addition, the growth inhibition in assay [3] (setting [7]) was 20%; in assay [3] (setting [8]), 99% (active); in assay [3] (at 50.0 µM), 98.8% (active); in assay [4] (setting [7]) it was 21%; in assay [4] (setting [8]), 99% (active); in assay [4] (at 50.0 µM), 87% (active). Besides, the growth inhibition was 47% in assay [5] (setting [7]); 98% (active) in assay [5] (setting [8]); 99% (active) in assay [5] (at 50.0 µM); 12% in assay [6] (setting [7]); 99% (active) in assay [6] (setting [8]); 98.8% (active) in assay [6] (at 50.0 µM).

`COC(=O)c1nnn(-c2cc(Cl)ccc2Cl)c1C(=O)c1ccc(Cl)c(Cl)c1`: the growth inhibition in assay [1] (setting [7]) was 12%; in assay [1] (setting [8]), 98% (active); in assay [1] (at 50.0 µM), 98.8% (active); in assay [2] (setting [7]) it was 4%; in assay [2] (setting [8]), 98% (active); in assay [2] (at 50.0 µM) it was 96.8% (active). Also, the growth inhibition in assay [3] (setting [7]) was 14%; in assay [3] (setting [8]), 98% (active); in assay [3] (at 50.0 µM), 99% (active); in assay [4] (setting [7]), 6%; in assay [4] (setting [8]), 97% (active); in assay [4] (at 50.0 µM), 95.5% (active). Also, the growth inhibition in assay [5] (setting [7]) was 18%; in assay [5] (setting [8]), 99% (active); in assay [5] (at 50.0 µM), 95.3% (active); in assay [6] (setting [7]), 17%; in assay [6] (setting [8]), 99% (active); in assay [6] (at 50.0 µM), 99% (active).

Take `COc1ccc(/C=C(\C(=O)c2ccc(O)cc2)c2ccccc2)cc1OC`: the growth inhibition is -5% in assay [1] (setting [7]); 97% (active) in assay [1] (setting [8]); 98.5% (active) in assay [1] (at 50.0 µM); -9% in assay [2] (setting [7]); 97% (active) in assay [2] (setting [8]); 98% (active) in assay [2] (at 50.0 µM). Further, the growth inhibition in assay [3] (setting [7]) is 2%; in assay [3] (setting [8]), 98% (active); in assay [3] (at 50.0 µM) it was 96.2% (active); in assay [4] (setting [7]), -5%; in assay [4] (setting [8]), 99% (active); in assay [4] (at 50.0 µM), 93.7% (active). For the same molecule, the growth inhibition in assay [5] (setting [7]) was -4%; in assay [5] (setting [8]), 98% (active); in assay [5] (at 50.0 µM), 97.1% (active); in assay [6] (setting [7]), 0%; in assay [6] (setting [8]) it was 99% (active); in assay [6] (at 50.0 µM) it was 97.5% (active).

As for `COc1cccc(C2c3cc4c(cc3OC(NNc3ccccc3)C2C)OCO4)c1OC` (stereo not given), the growth inhibition was 14% in assay [1] (setting [7]); 94% (active) in assay [1] (setting [8]); 73.2% (active) in assay [1] (at 50.0 µM); 3% in assay [2] (setting [7]); 94% (active) in assay [2] (setting [8]); 44.7% in assay [2] (at 50.0 µM). In addition, the growth inhibition is 9% in assay [3] (setting [7]); 86% (active) in assay [3] (setting [8]); 44% in assay [3] (at 50.0 µM); 11% in assay [4] (setting [7]); 90% (active) in assay [4] (setting [8]); 27.1% in assay [4] (at 50.0 µM). Besides, the growth inhibition was 4% in assay [5] (setting [7]); 94% (active) in assay [5] (setting [8]); 34.2% in assay [5] (at 50.0 µM); 24% in assay [6] (setting [7]); 93% (active) in assay [6] (setting [8]); 56.4% in assay [6] (at 50.0 µM).

Take `CCCCCCCCCCCCCCCCCCNCCCCCCCCCCCCCCCC`: the growth inhibition in assay [1] (setting [7]) is 6%; in assay [1] (setting [8]) it was 3%; in assay [1] (at 50.0 µM), 52.7%; in assay [2] (setting [7]), -1%; in assay [2] (setting [8]), 8%; in assay [2] (at 50.0 µM), 38.5%. The growth inhibition is 5% in assay [3] (setting [7]); 0% in assay [3] (setting [8]); 49.9% in assay [3] (at 50.0 µM); -1% in assay [4] (setting [7]); 2% in assay [4] (setting [8]); 75% (active) in assay [4] (at 50.0 µM). Besides, the growth inhibition in assay [5] (setting [7]) was -5%; in assay [5] (setting [8]), 3%; in assay [5] (at 50.0 µM), 69.2%; in assay [6] (setting [7]), 4%; in assay [6] (setting [8]), 6%; in assay [6] (at 50.0 µM) it was 45.8%.
